Reference: PubChem BioAssay (NCATS)
Inconclusive results are not listed. Calls of active or inactive are those of the source. Calls come from the whole dose curve; as a rule, active = well fitted inhibition curve with a large enough effect; inconclusive = small, poorly fitted or top-dose-only effect; inactive = flat fitted curve, though single readings scatter.

How the values were obtained:
Assay in all cases: qHTS profiling for inhibitors of Plasmodium falciparum proliferation (AID 504749); note: nearly all actives have a fitted effect of over 60% in size
7G8 = details: P. falciparum in erythrocytes, SYBR Green DNA, 72 h; series mostly up to 12.8 µM
Outline: (§1)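 Infected RBCs, 0.3% parasitemia/2.5% Hct final; cpd 72 h, 37 C, 5% CO2; lysis buffer with saponin/triton/SYBR Green I, o/n RT dark; FI 485/535; norm. to artemisinin (0.29 uM) and DMSO.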

AA1029 = details: P. falciparum in erythrocytes, SYBR Green DNA, 72 h; series mostly up to 12.8 µM
Outline: as §1

CP211 = details: P. falciparum in erythrocytes, SYBR Green DNA, 72 h; series mostly up to 12.8 µM
Outline: as §1

CP215 = details: P. falciparum in erythrocytes, SYBR Green DNA, 72 h; series mostly up to 28.7 µM
Outline: as §1

CP217 = details: P. falciparum in erythrocytes, SYBR Green DNA, 72 h; series mostly up to 12.8 µM
Outline: as §1

CP250 = details: P. falciparum in erythrocytes, SYBR Green DNA, 72 h; series mostly up to 12.8 µM
Outline: as §1

CP252 = details: P. falciparum in erythrocytes, SYBR Green DNA, 72 h; series mostly up to 12.8 µM
Outline: as §1

CP256 = details: P. falciparum in erythrocytes, SYBR Green DNA, 72 h; series mostly up to 12.8 µM
Outline: as §1

CP260 = details: P. falciparum in erythrocytes, SYBR Green DNA, 72 h; series mostly up to 12.8 µM
Outline: as §1

CP268 = details: P. falciparum in erythrocytes, SYBR Green DNA, 72 h; series mostly up to 12.8 µM
Outline: as §1

CP315 = details: P. falciparum in erythrocytes, SYBR Green DNA, 72 h; series mostly up to 12.8 µM
Outline: as §1

CP329 = details: P. falciparum in erythrocytes, SYBR Green DNA, 72 h; series mostly up to 12.8 µM
Outline: as §1

DIV14 = details: P. falciparum in erythrocytes, SYBR Green DNA, 72 h; series mostly up to 12.8 µM
Outline: as §1

FAB9 = details: P. falciparum in erythrocytes, SYBR Green DNA, 72 h; series mostly up to 12.8 µM
Outline: as §1

JCK = details: P. falciparum in erythrocytes, SYBR Green DNA, 72 h; series mostly up to 12.8 µM
Outline: as §1

N140 = details: P. falciparum in erythrocytes, SYBR Green DNA, 72 h; series mostly up to 12.8 µM
Outline: as §1

PC15 = details: P. falciparum in erythrocytes, SYBR Green DNA, 72 h; series mostly up to 12.8 µM
Outline: as §1

SC27B = details: P. falciparum in erythrocytes, SYBR Green DNA, 72 h; series mostly up to 12.8 µM
Outline: as §1

TAB165 = details: P. falciparum in erythrocytes, SYBR Green DNA, 72 h; series mostly up to 12.8 µM
Outline: as §1

W2 = details: P. falciparum in erythrocytes, SYBR Green DNA, 72 h; series mostly up to 12.8 µM
Outline: as §1

Measured: Potency

O=C(Cc1cccs1)NC1C(=O)N2C(C(=O)[O-])=C(C[n+]3ccccc3)CSC12 (centres undefined)
inactive: all assays above

CN1[C@@H]2CC[C@H]1CC(OC(=O)[C@@H](O)c1ccccc1)C2 (some centres undefined)
inactive: all assays above

C[N+](C)(C)CC(O)CC(=O)O (centres undefined)
inactive: all assays above

C[C@@H]1CCC[C@H](C)N1NC(=O)c1ccc(Cl)c(S(N)(=O)=O)c1
inactive: all assays above

CN1CCCC[C@@H]1CCN1c2ccccc2Sc2ccc(S(C)=O)cc21 (some centres undefined)
not listed: 7G8
inactive: all other assays above

CCCN(CCC)C(=O)[C@@H](CCC(=O)O)NC(=O)c1ccccc1
inactive: all assays above
